Compound activity from PubChem BioAssay.
Most compounds without a hit are left out; they make up all but 12% or so of the library.
Cycloheximide cs: affects cycloheximide protein synthesis inhibition readout, counter-screen; max response, %; 12% of 300,000 active; AID 2314; cell reporter, cycloheximide protein synthesis inhibition counterscreen; in the data active = max response mostly above about 13%, no sharp cut-off; inactive = mostly below about 14%; also: read at 38.3 µM for the half of the compounds with a filed dose
Marburg entry inh: Marburg virus entry inhibition. Marburg virus pseudotyped entry inhibition, cell reporter. Potency, µM (highest dose often 37.8 µM), most hits filed as inhibitors. 1.8% of 300,000 active. AID 540276; calls by dose curve; tested in HEK293 cells
Shiga inhibitor: inhibitors of Shiga toxin in Vero cells; Vero cells, Shiga toxin protein synthesis inhibition reporter; inhibition, % at 38.7 µM; 9.2% of 290,000 active; in the data active = inhibition mostly above about 28%, no sharp cut-off; inactive = mostly below about 43%
Lassa entry inh: inhibitors of Lassa virus binding or cell entry. Lassa virus pseudotype entry inhibition, cell reporter. 1.2% of 300,000 active. Potency, µM (series often up to 37.9 µM), usual class: inhibitors; calls by dose curve; tested in HEK293 cells; also: nearly all actives have a fitted effect of over 50% in size
A number is an active result; n = inactive; u = inconclusive; x = not tested or not shown; + = active, no number.

SMILES	Cycloheximide cs	Marburg entry inh	Shiga inhibitor	Lassa entry inh
CC1(C)COCN1S(=O)(=O)c1ccc(C(=O)Nc2nnc(-c3ccc(Cl)s3)o2)cc1	n	6.3µM	n	u
CCCCNC(=O)C(CC)Sc1nnc(-c2ccc(OC)c(OC)c2)c(-c2ccc(OC)c(OC)c2)n1 (centres undefined)	x	x	x	n
O=C(CCCn1c(=O)oc2ccccc21)N1CCc2ccccc2C1	26.6	n	37.9	n
OC(CN1CC=C(/C=C/c2ccc(Br)cc2)CC1)c1ccccc1 (centres undefined)	n	11µM	n	n
Cc1cc(C(=O)NCC23CC4CC(CC(C4)C2)C3)c(C)o1	n	x	n	x
COc1ccc(CNC(=O)COC(=O)CCC2CCCCC2)cc1	n	n	n	n
O=C(NCc1ccccc1)NC(=O)c1ccccc1	n	n	n	n
O=C(CSc1n[nH]c(=O)n1Cc1ccco1)Nc1ccccc1Cl	n	n	n	n
O=C1CCCCN1CCc1c[nH]c2ccccc12	25	n	+	u
COC(=O)c1ccccc1NC(=O)c1cc(C2CC2)on1	n	x	n	x
CCc1ccc(NC(=O)CSc2nccn2-c2ccc(OC)cc2)cc1	x	x	x	n
O=C1c2ccccc2C(=O)N1CCc1c[nH]c2ccc(O)cc12	34	n	n	n
CCCCOc1ccc(-c2ncc(Cl)cn2)cc1	17	u	35	u
Cc1nnc(SCC(=O)Nc2ccc(Br)cc2)[nH]c1=O	x	u	x	n
COc1ccc(N=Cc2sc(O)c3ccccc23)cc1	66.1	u	87.2	u
Cc1ccsc1/C=N/Nc1nc(Cl)c(Cl)cc1Cl	41	n	n	u
O=C(Nc1nc(-c2ccc(-c3ccccc3)cc2)cs1)C1CCCO1 (centres undefined)	n	n	n	n
CC(C)[C@@H](C(=O)N1CCNCC1)n1cc(CCO)nn1	n	x	n	x
CCc1noc(C)c1C(=O)Nc1sc(C(=O)N(C)C)c(C)c1C#N	x	n	x	n
COc1cccc(C(=O)O/N=C(\N)CS(=O)(=O)c2ccccc2)c1	56.3	x	62.9	x
O=C(NCCN1CCOCC1)c1cc2n(n1)[C@@H](C(F)(F)F)C[C@H](c1ccc(F)cc1)N2	x	n	x	x
O=C(NCCc1ccccc1)c1noc2c1CCc1ccccc1-2	18.7	n	39.0	n
O=C1/C(=C/c2cccnc2)CCC/C1=C\c1cccnc1	n	u	n	7.08µM
Cc1cccc(CNC(=O)C2CCC(=O)N(Cc3ccccc3F)C2)n1 (centres undefined)	n	n	n	u
CCc1cccc(NC(=O)CS(=O)Cc2nc(-c3ccc(C)cc3)oc2C)c1 (centres undefined)	n	x	n	x
SMILES	Cycloheximide cs	Marburg entry inh	Shiga inhibitor	Lassa entry inh
COc1ccc(C=CC2=C[C@]3(C)C[C@]2(C)[C@H](c2ccc(OC)cc2)CC3=O)cc1	x	n	x	x
O=C(c1ccccc1)c1ccc(OCCCN2CCCC2)cc1	27.6	n	43.7	n
COc1ccc(F)cc1S(=O)(=O)NCCc1sc2nc(-c3ccc(F)cc3)nn2c1C	x	x	x	n
Cc1ccc(Cn2cnc3nc4c(cc3c2=O)CC(C)CC4)cc1 (centres undefined)	x	x	x	n
Cc1ccc(-n2cc(CNCCc3cscn3)c(-c3ccc(F)cc3)n2)cc1	n	12.6µM	n	u
Cc1ccc(C(=O)NCc2nc3ccccc3[nH]2)o1	34.0	u	97.2	u
Cn1c(=O)c2nc(SCC(=O)Nc3cc(Cl)cc(Cl)c3)n(C)c2n(C)c1=O	x	x	x	n
COc1ccccc1OCc1nc2ccccc2[nH]1	52	n	51	n
O=C(CC(=O)Nc1ccccn1)Nc1ccccn1	18	n	n	n
C=CCn1c(-c2ccc(OC)cc2)csc1=Nc1c(C)n(C)n(-c2ccccc2)c1=O	n	n	n	n
O=C(NCc1ccco1)C1CCN(C(=O)c2cc3sccc3n2Cc2ccc(F)cc2)CC1	n	n	n	10µM
C[C@@H](O)[C@H]1C(=O)N2C(C(=O)O)=C(SCCN=CN)C[C@H]12	x	n	x	n
O=C(Cn1nnc(-c2ccccc2)n1)c1ccccc1	n	n	n	u
CC(C)n1cc2c(N)ncnc2n1	x	n	x	n
Cc1cccc(N(C(=O)c2nsc(Cl)c2Cl)C(C(=O)NC2CCCC2)c2ccc(O)cc2)c1C (centres undefined)	n	u	n	7.3µM
C[C@@H]1OC(Nc2ccc(N=Nc3ccccc3)cc2)[C@H](O)[C@H](O)[C@H]1O (some centres undefined)	35.2	n	52.1	n
Cc1ccc(S(=O)(=O)c2nc(S(=O)(=O)c3ccccc3)sc2N2CCN(C)CC2)cc1	n	x	n	x
CCC(=O)N/C(N)=N/c1nc2ccccc2o1	61	u	85	u
COCCn1cnc2c1c(=O)n(CC(=O)Nc1cc(C)on1)c(=O)n2Cc1ccccc1	n	n	n	n
C/C(=N\Nc1ncnc2sc(C)c(C)c12)c1ccccn1	49.4	3.16µM	67.0	u
Cc1ccc(-c2csc(NC(=O)/C=C/c3ccco3)c2C(=O)O)cc1	36.0	u	86.1	u
CCn1ncc(Cl)c1C(=O)Nc1ccc2c(c1)CCC2	37	x	134	x
N/C(=N\OC(=O)CCCOc1ccc(Cl)cc1Cl)c1ccncc1	n	n	n	n
O=C(CN1CCN(CC(=O)Nc2ccccc2Cc2ccccc2)CC1)Nc1ccccc1Cl	n	u	n	n
CCN(CC)c1ccc(/C=N/NC(=O)c2ccoc2C)c(O)c1	27.1	x	93.2	x
SMILES	Cycloheximide cs	Marburg entry inh	Shiga inhibitor	Lassa entry inh
C/C(=N\NC(=O)CCCNc1ccccc1)c1ccncc1	n	n	n	u
Cn1c2ccccc2c2cc(C(=O)N3CCOCC3)sc21	21.2	n	n	n
NNC(=O)c1ccc(COc2ccc3c(c2)CCC3)cc1	n	u	n	n
CN1CCN(C(=S)Nc2ccc([N+](=O)[O-])cc2)CC1	n	n	n	n
[O-]/[N+](=C\c1ccco1)c1ccc(Cl)cc1	61	x	82	x
Cc1nnc(N2CCN(c3ccc(Cl)cc3)CC2)c2c1nnn2Cc1ccc(F)cc1	x	n	x	n
O=C(CCN1C(=O)/C(=C/C=C/c2ccccc2)SC1=S)Nc1ccccn1	n	n	n	u
CCOC(=O)N1CCN(S(=O)(=O)c2ccc(C(=O)NNc3nc4ccc(Cl)cc4s3)cc2)CC1	n	18µM	n	u
Cc1cc(C(=O)NNc2ccc(Cl)cc2)no1	n	4.5µM	n	n
CCOc1ccc(N2CC(NC(=O)c3ccc(Cl)cc3)CC2=O)cc1 (centres undefined)	x	x	x	n
COc1cc2c(cc1OC)CN(c1ncccc1[N+](=O)[O-])CC2	25	u	55	n
N/C(=N\O)c1ccc(Oc2ccccc2Cl)c([N+](=O)[O-])c1	n	x	n	x
Cc1ccn(-c2ccc([N+](=O)[O-])cc2)n1	12	n	42	n
O=C1NC(=O)C(=Cc2ccco2)S1	x	n	x	n
Cc1ccn2c(c1)nc(=S)n2C(=O)c1ccco1	39	u	74	u
COc1cccc(Nc2nc(-c3ccc4c(c3)OCCO4)cs2)c1	53.4	u	103.3	u
O=C(COC(=O)C(Cc1ccccc1)NC(=O)c1ccc(Cl)cc1)c1ccc(Cl)cc1 (centres undefined)	n	n	n	n
O=C(Nc1cccc(NC(=O)c2ccco2)c1)c1ccccc1	n	n	n	n
CCCc1ccc2oc(C(=O)NCCc3cnn(C)c3)c(C)c2c1	34.0	n	104.2	u
CC(C)=CC(=O)OCC(=O)Nc1cccc([N+](=O)[O-])c1	n	n	n	n
COc1ccc(NC(=O)c2oc3ccccc3c2NC(=O)C2CCCO2)cc1OC (centres undefined)	37	u	n	u
